Out of some 66,000 compounds screened, about 720 (1.1%) were called active. No stated cut-off is given here; in the data, active means normalised signal below about 0.5; inactive means the rest, inconclusive results apart. Shown is part of a subset that was picked to be rich in actives.

Normalised signal (fraction of DMSO) and z-score data for 43 molecules are collected here from PubChem BioAssay AID1224903 (Bradner/Qi Labs at DFCI, 2016).

For this experiment, the target named is Chromobox protein homolog 7 (Homo sapiens) (UniProt O95931). In words: CBX7 chromodomain binding inhibitors, primary screen, biochemical, AlphaScreen (AID 1224903). To be noted: AlphaScreen His6-CBX7 / biotin-H3K27me3 peptide binding, stronger effect = lower value; z-score: measured here: z-score of CBX7 signal.
Chain of Chromobox protein homolog 7 (Homo sapiens) (O95931 whole entry, looked up): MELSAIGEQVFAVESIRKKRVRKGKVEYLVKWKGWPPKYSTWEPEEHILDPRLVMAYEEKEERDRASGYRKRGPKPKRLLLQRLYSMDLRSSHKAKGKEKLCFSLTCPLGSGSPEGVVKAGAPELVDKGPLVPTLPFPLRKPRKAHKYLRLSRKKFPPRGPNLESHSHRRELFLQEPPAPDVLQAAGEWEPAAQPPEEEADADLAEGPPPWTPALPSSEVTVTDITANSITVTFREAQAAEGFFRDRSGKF
For the molecule `O=C(Nc1ccccc1C(=O)Nc1ccccc1)c1cccc(S(=O)(=O)N2CCCCC2)c1`, the normalised signal (fraction of DMSO) was 0.764 (inactive) and the z-score was -2.54.

In the case of `N#Cc1nc(COc2ccc(Cl)cc2)oc1N1CCCC1`, the normalised signal (fraction of DMSO) is 0.728 (inactive) and the z-score came to -11.9.

For the molecule `COc1ccc(CCNC(=O)c2cccc3c2C(=O)N(Cc2cccnc2)C3)cc1OC`, the normalised signal (fraction of DMSO) was 1.02 (inactive) and the z-score is 0.0167.

As to `CCCCCC(O)(CCN1CCCCC1)c1ccccc1` (stereo unspecified), the normalised signal (fraction of DMSO) is 1.09 (inactive) and the z-score came out at 2.44.

Consider `COc1ccc(Cl)cc1C1CC(=O)Nc2cc3c(cc21)OCO3` (stereo unspecified), for which the normalised signal (fraction of DMSO) was 1.03 (inactive) and the z-score is 0.351.

Take `CCOc1ccc(-n2ccnc2SCC(=O)Nc2cccc(Cl)c2)cc1`: the normalised signal (fraction of DMSO) is 0.445 (active) and the z-score is -0.736.

On to `Cc1ccc(CNC(=O)c2c(-c3ccccc3)noc2C)cc1`, for which the normalised signal (fraction of DMSO) is 1.03 (inactive) and the z-score turned out to be 0.952.

With `COc1ccccc1NC(=O)c1c(NCc2cccs2)sc2c1CCCC2`, the normalised signal (fraction of DMSO) is 0.467 (active) and the z-score is -7.46.

With `Cc1nc2sccn2c1-c1csc(Nc2ccc(S(N)(=O)=O)cc2)n1`, the normalised signal (fraction of DMSO) was 1.07 (inactive) and the z-score was 0.0851.

In the case of `Cc1sc2ncn(CC(=O)NCC(=O)NCCCN3CCOCC3)c(=O)c2c1C`, the normalised signal (fraction of DMSO) is 1.08 (inactive) and the z-score is 0.741.

On to `O=C(c1ccc(Cl)nc1)N1CCNc2ccccc2C1`, for which the normalised signal (fraction of DMSO) was 0.975 (inactive) and the z-score worked out at -0.305.

Consider `Cc1ccccc1OCC(O)Cn1c(=N)n(C)c2ccccc21` (stereo unspecified), for which the normalised signal (fraction of DMSO) is 1.02 (inactive) and the z-score was 0.641.

For `Cc1ccc(NC(=O)c2cc(C)nn2-c2ccccc2)c(C)c1`, the normalised signal (fraction of DMSO) is 1.04 (inactive) and the z-score stood at 1.18.

In the case of `Cc1ccc(-c2nc(C#N)c(NCCCn3ccnc3)o2)cc1`, the normalised signal (fraction of DMSO) is 0.442 (active) and the z-score is -0.658.

Consider `CN(CCCNC(=O)c1cc(-c2ccncc2)nc2ccccc12)C1CCCCC1`, for which the normalised signal (fraction of DMSO) is 1.17 (inactive) and the z-score was 1.9.

As for `COc1ccc2[nH]c(C)c(CCNS(=O)(=O)c3cc(Br)ccc3OC)c2c1`, the normalised signal (fraction of DMSO) is 0.363 (active) and the z-score is -0.634.

For the molecule `Cc1ccc(NC(=O)Cn2cnc3sc(C(=O)Nc4ccc(F)cc4)c(C)c3c2=O)cc1Cl`, the normalised signal (fraction of DMSO) is 1.09 (inactive) and the z-score is 2.71.

For `CC(C)n1cnc2cc(NCc3ccccc3Cl)ccc21`, the normalised signal (fraction of DMSO) is 0.463 (active) and the z-score is -15.4.

Turning to `O=C(c1ccc(NC2=NC3CS(=O)(=O)CC3S2)cc1)N1CCN(C2CCCCC2)CC1` (stereo unspecified), the normalised signal (fraction of DMSO) was 1.05 (inactive) and the z-score was 1.03.

For `COc1ccc2c(c1OC)C(=O)N(c1ccc(O)cc1)C2`, the normalised signal (fraction of DMSO) is 0.99 (inactive) and the z-score is -0.11.

For the molecule `Cc1ccc(-c2nnc(SCC(=O)Nc3cc(C)on3)o2)cc1`, the normalised signal (fraction of DMSO) is 1.19 (inactive) and the z-score stood at 2.87.

On to `COc1ccc(S(=O)(=O)NCCc2c(C)[nH]c3ccc(C)cc23)cc1C`, for which the normalised signal (fraction of DMSO) is 0.907 (inactive) and the z-score worked out at -1.43.

In the case of `Fc1ccc(-c2cc(C(F)(F)F)nc(NCc3ccc(Cl)cc3)n2)cc1`, the normalised signal (fraction of DMSO) was 1.25 (inactive) and the z-score came to 2.79.

Consider `Cc1ccc(C(=O)N2CC(=O)Nc3ccc(F)cc3C2c2ccc(F)cc2)cc1` (stereo unspecified), for which the normalised signal (fraction of DMSO) is 1.01 (inactive) and the z-score was 0.159.

As for `O=C(NC1CCCC1)c1nn2c(C(F)(F)F)cc(-c3ccc(F)cc3)nc2c1Cl`, the normalised signal (fraction of DMSO) was 1.08 (inactive) and the z-score was 0.569.

In the case of `CCCN1CCN(CCCNC(=O)CN2C(=O)COc3ccccc32)CC1`, the normalised signal (fraction of DMSO) was 1.01 (inactive) and the z-score is 0.274.

With `Cc1ccc(OCC(=O)Nc2cccc(-c3nc4ncccc4o3)c2)cc1`, the normalised signal (fraction of DMSO) is 1.02 (inactive) and the z-score was 0.227.

Regarding `Cc1cccc(CCNC(=O)CN2CCN(Cc3ccc(F)cc3Cl)C2=O)c1`, the normalised signal (fraction of DMSO) was 1.02 (inactive) and the z-score was 0.228.

`CCc1ccc(C(=O)CC2(O)C(=O)N(CCc3ccccc3)c3ccc(Br)cc32)cc1` (stereo unspecified): the normalised signal (fraction of DMSO) is 0.626 (inactive) and the z-score is -10.8.

Regarding `CCOc1ccc2nc(NC(=O)c3ccc(OC)cc3)sc2c1`, the normalised signal (fraction of DMSO) was 1.05 (inactive) and the z-score is 1.46.

Consider `Cc1cc(C)cc(OC(C)C(=O)N(Cc2ccc(Cl)cc2)C2CCS(=O)(=O)C2)c1` (stereo unspecified), for which the normalised signal (fraction of DMSO) is 0.978 (inactive) and the z-score is -0.282.

Turning to `Cc1ccc(-n2c(Cc3cccn3C)nnc2SCC(=O)Nc2ccc(C)c(Cl)c2)cc1`, the normalised signal (fraction of DMSO) was 0.926 (inactive) and the z-score is -1.77.

`Cc1ccccc1Cn1c(CCNC(=O)C(C)(C)C)nc2ccccc21`: the normalised signal (fraction of DMSO) was 1.12 (inactive) and the z-score was determined as 1.79.

As for `Cc1[nH]c2ccc(OC(F)(F)F)cc2c1CCNS(=O)(=O)c1ccc(C(C)C)cc1`, the normalised signal (fraction of DMSO) was 0.913 (inactive) and the z-score was determined as -1.89.

For `COc1ccc(CNc2nc(-c3ccccc3)cc(C(F)(F)F)n2)cc1`, the normalised signal (fraction of DMSO) is 1.28 (inactive) and the z-score was 3.06.

With `COc1ccc(Cn2c(=O)c3cccnc3n(Cc3ccc(C)cc3)c2=O)cc1`, the normalised signal (fraction of DMSO) is 1.11 (inactive) and the z-score was 1.94.

In the case of `Cc1nc2sc(C(c3cccs3)N3CCc4ccccc4C3)c(O)n2n1` (stereo unspecified), the normalised signal (fraction of DMSO) is 0.953 (inactive) and the z-score was -2.28.

Take `Cc1cccc(N2CCN(C(=O)C3CCC(Cn4c(=O)[nH]c5ccsc5c4=O)CC3)CC2C)c1` (stereo unspecified): the normalised signal (fraction of DMSO) is 1.11 (inactive) and the z-score is 0.523.

`COc1ccc(OC)c(NC(=O)CCc2c(C)nc3c(c(C)nn3-c3ccc(C)cc3)c2C)c1`: the normalised signal (fraction of DMSO) is 0.992 (inactive) and the z-score was -0.0612.

Take `CCOC(=O)c1cccc(NC(=O)Cn2nc(Cc3ccncc3)c3ccccc3c2=O)c1`: the normalised signal (fraction of DMSO) is 0.996 (inactive) and the z-score was -0.0743.

As to `Cc1cccc(C)c1Nc1c(-c2ccccn2)nc2sccn12`, the normalised signal (fraction of DMSO) is 0.5 (active) and the z-score was -5.94.

Turning to `CCN(CCCNC(=O)C(C)N1C(=O)COc2ccc(C)cc21)c1ccccc1` (stereo unspecified), the normalised signal (fraction of DMSO) is 0.631 (inactive) and the z-score turned out to be -6.67.

With `COc1ccccc1N1CCN(C(c2cccs2)C(C)NC(=O)c2ccc3c(c2)OCO3)CC1` (stereo unspecified), the normalised signal (fraction of DMSO) was 0.905 (inactive) and the z-score turned out to be -2.32.
